# Experimental data published in PubChem BioAssay (EPA / NIEHS).
# Records with an inconclusive call do not appear. Calls of active or inactive are those of the source. Rule for the calls, unless noted: active = hit-call score of the fitted dose curve at least 0.9, where 1 is the maximum; inconclusive = response in the unintended direction; inactive = score below 0.9.
# Key:
# [1] = target: bovine Gamma-Aminobutyric Acid Type A Receptor Agonist (GABAR Agonist), GABRA1 (gene 780973) (UniProt P08219); assay: NVS_LGIC_bGABAR_Agonist: NovaScreen (NVS) Ligand-Gated Ion Channel Assay for bovine Gamma-Aminobutyric Acid Type A Receptor Agonist (GABAR Agonist) (AID 2283338)
# Summary of the method: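 Radioligand binding to bovine cerebellar membranes in agonist format, read by filter-based scintillation counting after 1 h. Primary screen in duplicate at 25 uM, with actives followed in concentration series. Gain of signal versus DMSO.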
# [2] = target: human Peripheral-type Benzodiazepine Receptor (PBR), TSPO (gene 706) (UniProt P30536); assay: NVS_MP_hPBR: NovaScreen (NVS) Membrane Protein Assay for human Peripheral-type Benzodiazepine Receptor (PBR) (AID 2283331);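 note: hits reduce radioligand binding relative to DMSO baseline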
# Summary of the method: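 Scintillation counts of filter-bound radioligand served as read-out after 1 h chemical dosing of human colonic membrane preparations. Activity was scored as signal loss against DMSO; initial duplicates at 25 uM, confirmatory concentration series afterward.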
# [3] = target: Voltage-gated inwardly rectifying potassium channel KCNH2 (Homo sapiens) (UniProt Q12809); assay: NVS_IC_hKhERGCh: NovaScreen (NVS) Ion Channel Assay for human Potassium Channel ERG (KhERGCh) (AID 2283333)
# Summary of the method: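 Cell-free radioligand competition binding on hERG protein extracted from CHO cells, read by filter-based scintillation counting 0.75 h after dosing. Primary screen at 25 uM in duplicate, actives followed in concentration series. Signal loss fitted versus DMSO.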
# [4] = target: Glutamate receptor ionotropic, kainate 1 (Rattus norvegicus) (UniProt P22756); assay: NVS_IC_rKAR: NovaScreen (NVS) Ion Channel Assay for rat Kainic Acid Receptors (KAR) (AID 2283334; active = hit-call score of the fitted dose curve at least 0.9, where 1 is the maximum; inactive = score below 0.9)
# Summary of the method: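 Radioligand displacement binding using rat forebrain membranes, 1 h incubation, filter-based scintillation counting. Screened in duplicate at 25 uM, with actives retested in concentration-response up to 50 uM; fitted against DMSO.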
# [5] = target: human Serotonin, 5-Hydroxytryptamine Receptor 3 (5HT3), HTR3A (gene 3359) (UniProt P46098); assay: NVS_LGIC_h5HT3: NovaScreen (NVS) Ligand-Gated Ion Channel Assay for human Serotonin, 5-Hydroxytryptamine Receptor 3 (5HT3) (AID 2283325)
# Summary of the method: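 Radioligand displacement binding to human 5-HT3 from HEK293 membranes, read by filter-based scintillation counting after 1 h. Screen at 25 uM in duplicate; chemicals passing threshold were retested in concentration-response up to 50 uM.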
# NCBI gene 24521 = assay: NVS_IC_rKATPCh: NovaScreen (NVS) Ion Channel Assay for rat Potassium Channel, ATP-Sensitive (KATPCh) (AID 2283319)
# Summary of the method: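 Rat cortical membranes; radioligand binding at ATP-sensitive K channel site, filter-based scintillation counting 2 h after dosing. Single-point duplicate screen at 25 uM, hits rerun in concentration-response up to 50 uM; loss of signal versus DMSO.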
# [6] = target: rat Glutamate, AMPA Site (AMPA), Gria1 (gene 50592) (UniProt P19490); assay: NVS_LGIC_rAMPA: NovaScreen (NVS) Ligand-Gated Ion Channel Assay for rat Glutamate, AMPA Site (AMPA) (AID 2283324)
# Summary of the method: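 Rat forebrain membranes; radioligand binding read 1 h after dosing by filtration and scintillation counting. Duplicate single-point screen at 25 uM, then concentration-response to 50 uM for threshold hits (e.g. 30% inhibition); loss of signal vs DMSO.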
# [7] = target: human Constitutive Androstane Receptor (CAR), NR1I3 (gene 9970) (UniProt Q14994); assay: NVS_NR_hCAR_Agonist: NovaScreen (NVS) Nuclear Receptor Binding Assay for human Constitutive Androstane Receptor Agonism (CAR) (AID 2283328)
# Summary of the method: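 Cell-free TR-FRET binding readout with extracted human CAR protein, read 1 h after dosing. Gain of signal fitted against DMSO baseline. Single-concentration duplicates at 25 uM, then concentration-response up to 50 uM for actives.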
# [8] = target: Sodium channel protein type 1 subunit alpha (Rattus norvegicus) (UniProt P04774); assay: NVS_IC_rNaCh_site2: NovaScreen (NVS) Ion Channel Assay for rat Sodium Channel, Site 2 (NaCh) (AID 2283322);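 note: hit means loss of radioligand binding signal relative to DMSO so AC50 marks displacement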
# Summary of the method: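 Membranes: rat forebrain. Format: competitive radioligand displacement, filter separation, scintillation readout, 1 h exposure. Primary screen in duplicate at 25 uM; actives retested in concentration series.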
# [9] = NVS_IC_rCaBTZCHL: NovaScreen (NVS) Ion Channel Assay for Calcium Channel, Type L, Benzothiazepine Site (CaBTZCHL) (AID 2283337)
# Summary of the method: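 Competitive displacement of a site-specific radioligand from rat cortex membranes, measured as signal loss against DMSO baseline by filter radiodetection after 1.5 h. Single-point 25 uM primary screen.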
# [10] = target: rat Opioid Receptor, Non-selective Binding, Oprm1 (gene 25601) (UniProt P33535); assay: NVS_GPCR_rOpiate_NonSelective: NovaScreen (NVS) G Protein-Coupled Receptor Assay for rat Opioid Receptor, Non-selective Binding (AID 2283318)
# Summary of the method: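 Rat forebrain membranes, cell-free radioligand binding with filter-based scintillation counting, read 1.5 h after dosing. Primary screen in duplicate at 25 uM; actives retested in concentration series. Loss of signal versus DMSO baseline scored.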
# [11] = NVS_IC_rCaDHPRCh_L: NovaScreen (NVS) Ion Channel Assay for rat Calcium Channel, Type L, Dihydropyridine Site (CaDHPRCh_L) (AID 2283320)
# Summary of the method: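 Radioligand binding to dihydropyridine site on rat cortical membranes, filter-based scintillation counting, 1 h after dosing. Screened in duplicate at 25 uM; actives rerun in concentration-response up to 50 uM. Loss of signal versus DMSO baseline.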
# [12] = target: bovine Gamma-Aminobutyric Acid Type A Receptor BDZ, alpha 5 site (GABARa5), GABRA5 (gene 523515) (UniProt Q08E50); assay: NVS_LGIC_bGABARa5: NovaScreen (NVS) Ligand-Gated Ion Channel Assay for bovine Gamma-Aminobutyric Acid Type A Receptor BDZ, alpha 5 site (GABARa5) (AID 2283323)
# Summary of the method: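 Radioligand competitive displacement binding on bovine hippocampal membranes, read 1 hr after dosing by filter-based scintillation counting. Primary screen at 25 uM in duplicate; actives (e.g. ≥30% inhibition) then run in concentration-response up to 50 uM.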
# [13] = target: rat Peripheral-type Benzodiazepine Receptor (PBR), Tspo (gene 24230) (UniProt P16257); assay: NVS_MP_rPBR: NovaScreen (NVS) Membrane Protein Assay for rat Peripheral-type Benzodiazepine Receptor (PBR) (AID 2283335)
# Summary of the method: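 Radioligand displacement, rat kidney membrane prep, 1 h exposure, filter-based scintillation read; DMSO baseline, loss-of-signal scored. Primary screen at 25 uM in duplicate, actives followed up in concentration series.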
# [14] = target: rat Glutamate, NMDA Agonist Site (GluNMDA), Grin1 (gene 24408) (UniProt P35439); assay: NVS_LGIC_rGluNMDA_Agonist: NovaScreen (NVS) Ligand-Gated Ion Channel Assay for rat Glutamate, NMDA Agonist Site (GluNMDA) (AID 2283327)
# Summary of the method: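 Rat forebrain membranes, radioligand binding in the agonist-site protocol; 1 h after dosing; filter-based scintillation counting. Single-concentration duplicate screen at 25 uM, then concentration-response up to 50 uM for actives; gain-of-signal vs DMSO.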
# Chain of rat Opioid Receptor, Non-selective Binding, Oprm1 (gene 25601) (P33535 whole entry, looked up): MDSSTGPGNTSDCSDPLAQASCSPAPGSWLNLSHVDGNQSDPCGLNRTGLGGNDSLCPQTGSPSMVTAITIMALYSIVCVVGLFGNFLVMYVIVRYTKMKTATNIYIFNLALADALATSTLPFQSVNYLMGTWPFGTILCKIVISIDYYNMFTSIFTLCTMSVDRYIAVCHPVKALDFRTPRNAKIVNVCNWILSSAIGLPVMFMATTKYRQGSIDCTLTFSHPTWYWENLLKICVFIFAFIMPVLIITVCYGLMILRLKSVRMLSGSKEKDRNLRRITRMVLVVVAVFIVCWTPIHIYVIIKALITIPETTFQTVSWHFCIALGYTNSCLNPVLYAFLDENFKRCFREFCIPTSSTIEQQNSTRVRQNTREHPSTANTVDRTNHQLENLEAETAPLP
# Chain of bovine Gamma-Aminobutyric Acid Type A Receptor Agonist (GABAR Agonist), GABRA1 (gene 780973) (P08219 whole entry, looked up): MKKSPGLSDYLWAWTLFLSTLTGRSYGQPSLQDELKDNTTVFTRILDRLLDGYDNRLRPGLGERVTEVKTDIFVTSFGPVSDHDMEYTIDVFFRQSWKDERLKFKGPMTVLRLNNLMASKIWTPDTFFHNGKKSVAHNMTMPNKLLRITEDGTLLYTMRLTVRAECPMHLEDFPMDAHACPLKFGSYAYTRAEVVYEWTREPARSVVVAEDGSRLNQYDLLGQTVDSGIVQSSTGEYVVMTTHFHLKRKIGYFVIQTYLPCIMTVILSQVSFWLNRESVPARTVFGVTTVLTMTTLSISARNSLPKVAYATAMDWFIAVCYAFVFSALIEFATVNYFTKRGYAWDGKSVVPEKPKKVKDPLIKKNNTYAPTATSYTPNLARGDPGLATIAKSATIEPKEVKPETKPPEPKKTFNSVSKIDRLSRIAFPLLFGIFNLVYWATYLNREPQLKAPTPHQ
# Chain of human Serotonin, 5-Hydroxytryptamine Receptor 3 (5HT3), HTR3A (gene 3359) (P46098 whole entry, looked up): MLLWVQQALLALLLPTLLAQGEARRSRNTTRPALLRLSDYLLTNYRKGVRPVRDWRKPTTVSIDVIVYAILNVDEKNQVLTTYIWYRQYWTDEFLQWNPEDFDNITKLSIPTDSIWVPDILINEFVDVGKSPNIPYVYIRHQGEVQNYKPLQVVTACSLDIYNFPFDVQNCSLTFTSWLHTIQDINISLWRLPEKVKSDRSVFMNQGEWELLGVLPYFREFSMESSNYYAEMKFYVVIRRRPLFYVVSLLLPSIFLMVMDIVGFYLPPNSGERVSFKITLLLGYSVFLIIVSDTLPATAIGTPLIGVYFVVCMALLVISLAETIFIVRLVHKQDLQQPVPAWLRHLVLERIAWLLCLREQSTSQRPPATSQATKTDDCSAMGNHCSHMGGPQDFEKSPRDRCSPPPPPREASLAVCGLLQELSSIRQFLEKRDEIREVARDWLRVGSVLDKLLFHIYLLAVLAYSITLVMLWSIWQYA
# Chain of Voltage-gated inwardly rectifying potassium channel KCNH2 (Homo sapiens) (Q12809 whole entry, looked up): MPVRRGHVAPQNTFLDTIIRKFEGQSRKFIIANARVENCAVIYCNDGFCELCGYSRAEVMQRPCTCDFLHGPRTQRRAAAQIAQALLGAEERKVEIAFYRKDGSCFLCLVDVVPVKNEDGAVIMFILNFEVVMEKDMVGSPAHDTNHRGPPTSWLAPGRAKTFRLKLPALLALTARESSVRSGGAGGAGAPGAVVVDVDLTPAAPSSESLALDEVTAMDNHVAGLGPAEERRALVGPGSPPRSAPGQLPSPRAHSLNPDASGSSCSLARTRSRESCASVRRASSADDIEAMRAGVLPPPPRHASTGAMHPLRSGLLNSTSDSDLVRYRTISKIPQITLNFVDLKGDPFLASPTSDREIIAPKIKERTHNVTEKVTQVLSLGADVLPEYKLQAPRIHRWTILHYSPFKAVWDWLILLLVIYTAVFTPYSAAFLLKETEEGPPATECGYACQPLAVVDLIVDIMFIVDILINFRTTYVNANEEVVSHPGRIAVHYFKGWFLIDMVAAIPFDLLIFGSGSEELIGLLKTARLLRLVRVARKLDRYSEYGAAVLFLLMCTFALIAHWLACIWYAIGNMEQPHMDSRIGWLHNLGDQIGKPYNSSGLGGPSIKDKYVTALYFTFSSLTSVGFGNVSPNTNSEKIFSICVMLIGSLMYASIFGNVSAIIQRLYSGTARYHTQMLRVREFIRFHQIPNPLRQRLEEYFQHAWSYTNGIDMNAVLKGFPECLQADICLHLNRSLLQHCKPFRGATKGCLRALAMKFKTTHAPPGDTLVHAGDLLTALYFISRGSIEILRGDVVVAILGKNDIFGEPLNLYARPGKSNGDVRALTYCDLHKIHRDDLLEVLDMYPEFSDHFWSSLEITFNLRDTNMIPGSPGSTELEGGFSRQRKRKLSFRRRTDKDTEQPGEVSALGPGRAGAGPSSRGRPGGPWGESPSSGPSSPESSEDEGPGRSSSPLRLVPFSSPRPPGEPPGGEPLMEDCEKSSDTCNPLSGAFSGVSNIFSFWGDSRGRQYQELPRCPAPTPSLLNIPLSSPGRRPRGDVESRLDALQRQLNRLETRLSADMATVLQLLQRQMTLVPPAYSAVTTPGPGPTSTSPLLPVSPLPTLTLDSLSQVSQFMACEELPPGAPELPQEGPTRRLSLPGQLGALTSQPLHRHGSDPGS
# Chain of rat Glutamate, AMPA Site (AMPA), Gria1 (gene 50592) (P19490 whole entry, looked up): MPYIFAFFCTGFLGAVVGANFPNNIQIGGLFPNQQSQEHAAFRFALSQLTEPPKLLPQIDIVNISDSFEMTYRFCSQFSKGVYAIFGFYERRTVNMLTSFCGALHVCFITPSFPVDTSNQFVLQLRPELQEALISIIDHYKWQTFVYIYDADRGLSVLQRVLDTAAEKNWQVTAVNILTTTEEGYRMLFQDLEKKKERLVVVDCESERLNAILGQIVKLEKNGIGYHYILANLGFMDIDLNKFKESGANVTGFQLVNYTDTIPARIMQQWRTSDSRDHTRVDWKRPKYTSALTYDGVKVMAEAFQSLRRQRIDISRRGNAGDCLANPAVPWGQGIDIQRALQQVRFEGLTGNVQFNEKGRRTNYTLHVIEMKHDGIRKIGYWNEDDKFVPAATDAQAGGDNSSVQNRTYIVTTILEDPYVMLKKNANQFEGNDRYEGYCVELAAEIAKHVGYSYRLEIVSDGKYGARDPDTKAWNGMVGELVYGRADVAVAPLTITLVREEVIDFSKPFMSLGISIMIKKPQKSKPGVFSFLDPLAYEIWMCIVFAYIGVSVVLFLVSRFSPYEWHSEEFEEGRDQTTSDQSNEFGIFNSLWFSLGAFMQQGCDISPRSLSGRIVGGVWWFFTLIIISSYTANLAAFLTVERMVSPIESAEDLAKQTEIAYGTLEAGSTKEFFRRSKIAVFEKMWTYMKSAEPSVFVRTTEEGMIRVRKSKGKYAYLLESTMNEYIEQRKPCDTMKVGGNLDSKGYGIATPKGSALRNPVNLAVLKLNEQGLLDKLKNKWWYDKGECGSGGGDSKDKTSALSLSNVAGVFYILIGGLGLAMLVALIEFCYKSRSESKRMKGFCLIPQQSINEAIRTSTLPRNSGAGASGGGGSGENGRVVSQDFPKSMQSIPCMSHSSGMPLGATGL
# Chain of Glutamate receptor ionotropic, kainate 1 (Rattus norvegicus) (P22756 whole entry, looked up): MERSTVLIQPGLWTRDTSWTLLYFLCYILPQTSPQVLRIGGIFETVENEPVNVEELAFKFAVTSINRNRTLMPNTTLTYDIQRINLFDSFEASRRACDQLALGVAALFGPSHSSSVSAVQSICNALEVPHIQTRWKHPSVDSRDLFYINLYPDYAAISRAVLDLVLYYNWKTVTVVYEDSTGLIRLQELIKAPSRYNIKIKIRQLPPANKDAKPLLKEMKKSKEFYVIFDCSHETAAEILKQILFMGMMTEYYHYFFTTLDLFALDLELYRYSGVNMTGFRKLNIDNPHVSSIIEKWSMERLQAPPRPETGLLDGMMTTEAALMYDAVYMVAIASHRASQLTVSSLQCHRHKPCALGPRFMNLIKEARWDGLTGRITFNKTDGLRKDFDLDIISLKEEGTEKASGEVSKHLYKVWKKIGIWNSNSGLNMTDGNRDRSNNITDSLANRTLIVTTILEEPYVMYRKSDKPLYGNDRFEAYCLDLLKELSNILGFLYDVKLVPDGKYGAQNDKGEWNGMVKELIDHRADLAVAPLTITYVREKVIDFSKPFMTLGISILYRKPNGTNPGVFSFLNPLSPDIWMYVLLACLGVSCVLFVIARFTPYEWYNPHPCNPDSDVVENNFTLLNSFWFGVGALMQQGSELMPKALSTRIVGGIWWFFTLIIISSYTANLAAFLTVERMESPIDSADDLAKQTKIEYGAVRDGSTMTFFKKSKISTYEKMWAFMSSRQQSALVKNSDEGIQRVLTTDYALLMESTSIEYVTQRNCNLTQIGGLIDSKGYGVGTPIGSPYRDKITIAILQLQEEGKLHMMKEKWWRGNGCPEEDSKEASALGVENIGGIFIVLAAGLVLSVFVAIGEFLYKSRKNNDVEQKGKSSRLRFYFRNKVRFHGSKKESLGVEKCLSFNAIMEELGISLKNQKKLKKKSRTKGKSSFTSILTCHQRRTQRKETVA
# Chain of bovine Gamma-Aminobutyric Acid Type A Receptor BDZ, alpha 5 site (GABARa5), GABRA5 (gene 523515) (Q08E50 whole entry, looked up): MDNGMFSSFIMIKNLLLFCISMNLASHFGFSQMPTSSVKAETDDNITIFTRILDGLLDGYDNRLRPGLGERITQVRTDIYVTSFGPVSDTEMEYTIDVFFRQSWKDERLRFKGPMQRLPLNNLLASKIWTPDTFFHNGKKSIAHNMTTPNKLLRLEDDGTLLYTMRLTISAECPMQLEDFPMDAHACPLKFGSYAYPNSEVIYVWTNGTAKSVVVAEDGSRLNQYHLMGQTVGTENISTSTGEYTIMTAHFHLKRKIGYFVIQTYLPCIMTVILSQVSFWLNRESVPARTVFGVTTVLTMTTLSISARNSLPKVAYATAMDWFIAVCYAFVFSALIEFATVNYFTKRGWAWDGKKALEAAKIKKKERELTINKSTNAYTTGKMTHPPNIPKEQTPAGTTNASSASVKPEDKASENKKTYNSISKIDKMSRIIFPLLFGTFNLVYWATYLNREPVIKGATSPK
# Chain of human Peripheral-type Benzodiazepine Receptor (PBR), TSPO (gene 706) (P30536 whole entry, looked up): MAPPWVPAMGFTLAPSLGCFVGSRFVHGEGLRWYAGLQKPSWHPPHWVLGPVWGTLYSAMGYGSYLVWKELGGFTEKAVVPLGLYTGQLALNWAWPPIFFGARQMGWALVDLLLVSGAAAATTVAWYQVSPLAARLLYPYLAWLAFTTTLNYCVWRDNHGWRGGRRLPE
smiles,measurement,setting,value
CCCCCCOC(=O)CC(CC(=O)OCCCCCC)(OC(=O)CCC)C(=O)OCCCCCC,outcome,[1],inactive
C[C@@H](Oc1ccc(CNC(=O)c2cccnc2Oc2ccc3c(c2)OCO3)c(F)c1)C(=O)O,AC50,[2],20.8 µM (active)
O=S(=O)(O)c1ccc(N=Nc2c(O)ccc3cc(S(=O)(=O)O)ccc23)cc1,AC50,[3],12.3 µM (active)
same,outcome,[4],inactive
O=c1[nH]cnc2c1ncn2[C@H]1CC[C@@H](CO)O1,outcome,[5],inactive
COc1cc2c(c(OC)c1OC)-c1ccc(OC)c(=O)cc1[C@@H](NC(C)=O)CC2,outcome,[4],inactive
O=C(O)c1cccc(C(=O)O)c1,outcome,NCBI gene 24521,inactive
OCCOCCOCCO,outcome,[6],inactive
same,outcome,[7],inactive
COc1cc(C(C)C)c2c(c1)S(=O)(=O)N(COc1cc(=O)n3cccc(OCCN4CCCCC4)c3n1)C2=O,AC50,[8],4.01 µM (active)
same,outcome,[7],inactive
same,AC50,[9],3.14 µM (active)
c1ccc(C(O[C@@H]2CCCN(CCc3ccc4c(c3)OCO4)C2)c2ccccc2)cc1,AC50,[10],2.71 µM (active)
same,AC50,[11],6.43 µM (active)
same,AC50,[8],0.832 µM (active)
same,outcome,[12],inactive
same,outcome,[3],inactive
same,outcome,[13],inactive
same,AC50,[9],0.428 µM (active)
CCc1cccc(CC)c1N,outcome,[6],inactive
Cc1ncc([C@@H](CCCCCCc2ccc3c(n2)NCCC3)CC(=O)O)cn1,AC50,[10],25 µM (active)
CCn1nc(C)c2c1C(=O)NCC(c1ccc(O)cc1)=N2,outcome,[10],inactive
same,outcome,NCBI gene 24521,inactive
same,outcome,[11],inactive
same,outcome,[8],inactive
same,outcome,[5],inactive
same,outcome,[14],inactive
same,outcome,[9],inactive
O=C(O)[C@H](O)[C@@H](O)C(=O)O,outcome,NCBI gene 24521,inactive
COCc1nnc(-c2ccc[n+]([O-])c2)n1-c1c(Cl)c(Cl)cc2[nH]c(=O)c(=O)[nH]c12,AC50,[6],12.6 µM (active)
O=C1CN(N=Cc2ccc([N+](=O)[O-])o2)C(=O)N1,outcome,[6],inactive
same,outcome,[5],inactive
same,outcome,[1],inactive
OC[C@H]1O[C@@](CO)(O[C@H]2O[C@H](CO)[C@@H](O)[C@H](O)[C@H]2O)[C@@H](O)[C@@H]1O,outcome,[3],inactive
same,outcome,[4],inactive
OC(Cn1cncn1)(Cn1cncn1)c1ccc(F)cc1F,outcome,[1],inactive
CCCOc1ccc(S(=O)(=O)N2CCN(CC)CC2)cc1-c1nc2c(CC)n(Cc3ccccn3)nc2c(=O)[nH]1,outcome,[12],inactive
